# Experimental data: PubChem BioAssay AID1159506 (National Center for Advancing Translational Sciences (NCATS), 2015)
# In all, about 59,000 sequences were measured (the read-out: median about -0.00055, lowest 2% from about -2 on). Only a selection was taken, and the lowest values are over-represented in it overall.
# Assay: Identification of proteins required for the processing of the EWS-FLI1 nascent transcript;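 also: robust z of luciferase light less the median z of siRNAs with the same seed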
# Settings: TC32 Ewing sarcoma NR0B1-luc vs CMV-luc (EWS-FLI1 target promoter against control promoter), 48 h; screened at 20 nM (by protocol)
# Experimental: Ewing sarcoma (ES) cells depend on the EWS-FLI1 fusion transcription factor for cell survival. Using an assay of EWS-FLI1 activity and genome-wide siRNA screening we have identified proteins required for the processing of the EWS-FLI1 nascent transcript. Parallel genome-wide siRNA-mediated RNAi screens were conducted in Ewing sarcoma TC32 cell lines expressing a luciferase (luc) reporter protein driven by either the promoter of the EWS-FLI1 target gene NR0B1 (TC32-NR0B1-luc) or the CMV promoter (TC32-CMV-luc). Luciferase activity was assessed 48 hours post siRNA-transfection.
# Twenty microl of serum-free media containing Lipofectamine RNAiMax (0.05 microl) was added to wells containing siRNA (0.8 pmol). Lipid and siRNA were allowed to complex for 45 min at ambient temperature before addition of 600 cells in RPMI-1640, 20% FBS to yield final transfection mixtures containing 20 nM siRNA in RPMI-1640, 10% FBS. Luciferase expression was measured using OneGlo (Promega, Madison, WI). The genome-wide screening campaign was conducted using Ambion's human genome library version 4.1 (Ambion, Austin TX). This library targets approximately 21000 human genes, three siRNAs per gene. Each siRNA is arrayed in an individual well of a 384-well plate. Parallel transfections were conducted in TC32-NR0B1-luc and TC32-CMV-luc cell lines and luciferase expression (OneGlo, Promega) was assayed 48 h later on a PerkinElmer Envision 2104 Multilabel plate reader (PerkinElmer, Waltham, MA). Qiagen's AllStars Negative control was incorporated on all screening plates for normalization (16 wells per plate). Qiagen, Germantown, MDsiGL4 was incorporated as a positive transfection control (16 wells per plate) on all plates. […] The raw luciferase data for the NR0B1- and CMV-luc screens were normalized and z-score-MAD transformed using standard methods (Chung et al., 2008). The miRNA-like seed sequence of every siRNA was determined and the median z-score for all siRNA sequences with the same seed sequence was calculated. This z-score was subtracted from the z-score associated with each siRNA with that seed sequence to generate a seed-adjusted z-score value (Z) that was used when the results for the three siRNAs corresponding to each gene were compared (Marine et al., 2012)
row,Sequence,seed-corrected z-score
1,UUUCAUCUCAUCGAGGAAG against LDOC1,-2.02
2,UGUCUUCUCAUGCAGUUUC against ACSF2,-0.5
3,UCCUUUGAUAGCCUCUUCG against ELAVL3,-0.214
4,UAUUUCACAACAGGCACCG against MYO1C,-2.29
5,UUGGAUACAAAGGAACAAC against DHX32,-0.291
6,UGAUAACCCACAUUGAAGG against DEGS1,-0.494
7,UUGUUGGACAAGUCGAUGG against LRRC57,0.339
8,UUGUUUAUGAGCAAGGUGG against RPL41,-0.22
9,UUAGCUGCCUGGAUAAGCG against CTNNA2,-0.541
10,AACUCUUCUAUGUCGAAUG against ZNF551,-0.267
11,UAGGUAAAUAGCCUCGUGC against CEACAM19,0.0325
12,UGGGCUUGUAGAAGUGUCU against DGAT1,-0.22
13,ACAGUUCUCGCAGUACUGG against GPANK1,-0.197
14,UAAGAACAUAGUACAGCUC against LDB1,-0.519
15,AUAAAACUCAUCUGAGUCC against CYP11B2,0.754
16,UUGUCCUUCAGGAACACCG against EPB41L1,0.385
17,AUUCUCACCAGACAUCCUG against KRT74,1.12
18,UGGAGUAAGAGCUAUACGC against CYTIP,-0.125
19,UUUCGGUUCCUUGAAACCA against DBNL,-0.0899
20,UCAUCUAGAAGAAUAUUCU against SGK494,0.387
21,UGCUUGCUCGCAAAAGUCC against TSHZ1,0.387
22,UGUGGAUGCGGCGAUGUUC against ZNF574,0.836

row,Sequence,seed-corrected z-score
1,AAUGAGACGACGGAUGAAC against C19orf25,-0.471
2,AUAGAAUCUAGGGAAAUAG against HBD,1.15
3,UUUCUUAGAAAUGAGGUGA against OVOL1,-0.287
4,UACCGAUUGUGAAUGAACC against NHS,-17
5,UCACAGAUGCCUGUAAAUG against TSACC,-0.571
6,UAGACUGUCACGUUGUAUG against SEZ6L,0.278
7,ACAGCUAUUAAGAAGAAGU against PTGER3,-0.312
8,UGAGGUACUCGCUUUCCUG against TCTE1,-0.587
9,AAACGGAGUCGUAGGAUCC against BMP15,-0.603
10,UCAGGAUCAUGAGUAGGCG against DEPDC5,1.12
11,UCAGGGUCCAUUGUCACCA against IGSF23,-0.567
12,AUCCAGUUCACGUAGGCAG against TPSG1,-2.87
13,AUACUGGAUAUCAUAGUUC against ARG2,-2.32
14,UUGAUCAACAUAAUCAAGC against ASB14,-0.125
15,UCUUCGAAAGUGACCAGCA against INTS6,-0.292
16,UCUUUCUUUAGUCUGAGUG against NMUR2,0.78
17,AAGUGGACUUGAGAUGUGG against PPP1R1A,-0.084
18,UCCUUGUACACGGCCAGCU against PCED1CP,0.3
19,UAGAUGUGCAUGUAGGUGA against ADO,0.279
20,UGAGCAUCCAUGCUGGGUA against ZNF688,0.0175
21,UUAGAAAUGCAAAUAAACU against TMSB15A,0.478
22,UAUAGUUAAAUCCAUCAUC against CALU,0.272

row,Sequence,seed-corrected z-score
1,UACAUUCUUGGUUUCAACC against LOC729860,1.84
2,UCUGGAUCUAUUAAGCUGC against LRRFIP2,-2.34
3,AGUUCGAUUAGCUAAGGCC against SYNRG,-0.0555
4,UCCUUGGUCACUGUCGCUC against KLF7,-0.201
5,UGAUGUCUACAAUAUCACC against RPL21P20,-2.36
6,UUCAUGUCCACGUUGACCA against PLCD3,-0.387
7,AUUUCUUUCAUAGUCACCG against RASL11B,-0.122
8,UUUCCUCUAGGAAGCAUCU against TRIM17,0.172
9,UACAGUUCCUCAAUGUUCA against IL1F10,1.27
10,UGAGGCUCCAGUUUCAGGC against SLC3A2,1.53
11,UCGGUUUUCCUCAAAAUGG against SESN1,0.94
12,UUAUGCUUAGGUAACUUGC against AADACL3,-3.87
13,AAGACAAUAAUGUUGCUGC against CLDN17,-0.436
14,UAAUCGAAAAACUUCAAUG against CLN5,-0.147
15,AGAGUGUAAUGAGUCUUUG against SCAPER,0.141
16,UCAGUUUACCUGAGAAGCC against C22orf39,-0.529
17,AACCGCUCCAUUUUUGCUC against POM121L12,0.212
18,UACCGGUCGAGGCUGAUCA against HRH2,-2.03
19,UCCUUUAACGGGAUCUUGU against PI3,0.267
20,UGCAUGGUGAUAGUCAGGU against CD7,-0.0598
21,UAGAAUGUCAGUUGGUUCC against MID1IP1,0.366
22,UCCUGCUUUAUAACUAGCC against ZNF621,-4.33

row,Sequence,seed-corrected z-score
1,UCUCUUGAUGUGGACACUC against ITGAD,-0.0619
2,AAUAAAAAUGACAGUUUCC against BTN2A2,0.474
3,UGAUAGAUGAAUAUCAUCC against KIAA0232,-0.728
4,UAUAGAGCUGCCGUCUCCG against ESRP2,-0.989
5,UCUUUUUGUAGGUCUCUGC against RCN3,-3.02
6,UGCUUGUCUAAGCCUUUGG against RPS12P9,-2.08
7,UAGUUGGUGAGGAUCACGG against REN,-0.578
8,UGGGUUCCCAGUAACACUC against RPRD2,-0.107
9,UUCUUUACAGCAUGAGGGC against CCL25,0.424
10,UACAGGUAGACCUCGUGGG against UPK3A,0.24
11,UAAAUCUGCUUAUCUCUUC against TFAM,-0.445
12,AUAGUAAAACCAAUUACCC against OR2J2,-2.15
13,AUAGAUCCUAAAGAACUGG against GPR141,-0.531
14,UGCUUAACAAGAUCUGAAC against ZNF271P,-2.37
15,UUCAGGGCGAGGUAAUCCU against HLA-G,-0.165
16,UAGUCGAUUAAACAGAGCC against RBPJ,0.0342
17,UUGGGUAUUGUUCUUGACU against SNRPD2,-2.58
18,UUAAAGACUUCAUAAAAGC against SLC25A3,-0.603
19,UGUUUUGCCGUCGAGGUGC against LOC642620,0.782
20,AUAGUAAUCAUCCAGAGCA against ARHGEF35,-0.685
21,UGGUAGUUCACGUUGAGCC against CASKIN2,-2.53
22,UUGGGCACAUGCUCUAAGG against SUN2,1.57

row,Sequence,seed-corrected z-score
1,UCUGCUCCCACAAUGAAAC against RPLP0,-2.42
2,UUCAGUAGAAGUUUCAUCU against POLR2H,-3.55
3,AAUUUUAUCACCCAGAAAC against FCGR2B,0.134
4,AUCGAUUCCAUUUCAAGGC against SERHL,0.0431
5,AUCUGGUUUACGGUUAUUC against MEF2C,-2.53
6,UUUUCUGCCUGAUCUAACU against MAP3K7CL,0.11
7,UUUGGUGCAAAAACCGUGU against WTIP,-2
8,AGCUUGUAAACACUUCUGC against RGN,-2.52
9,UUCUUAUAACCAUUGACUG against SLCO1B3,0.328
10,UUCUUCUAAAACAUCCUCG against GLE1,-0.174
11,UCCGCGUAUAAAUAGGUGC against RSPH1,-0.487
12,UGAGGACAAAGAAUCUUCC against MRPS18B,0.518
13,UUCGUAGUGGAGUGAAUCC against DHH,-0.195
14,UUGAGUAAGAGAUGGACCC against ZNF184,-0.444
15,UAUGCUUGCAGUCCACUGG against DYNLT3,1.02
16,AAAGAUACAUCUGCCUUCC against CMPK1,-0.0168
17,UGAGUUUCGCGCUCUCUCC against SLC17A7,-2.93
18,UUUUUGGGUUGUGCGAUGG against CLDN8,-0.531
19,UCUUCGUCCACUCUGAAUC against NMU,-2.29
20,UUUAUAUCCAUAUCCUUUC against PPIC,0.0569
21,UCAUAGGUCACAAAGGUGC against KIF9,0.0712
22,UUGAAGUUUGGAUAUUACC against GABPB2,-0.668

row,Sequence,seed-corrected z-score
1,UACGAUGAUAGCCUUGACC against CNOT10,-0.215
2,UUACAAAGAAGCACGUUCA against HOXB8,0.191
3,UUCUUGUUGGAUAAUGCUG against RFX8,0.126
4,UUUCUUCAAGGCAGUUUGC against SRGN,-1.36
5,UGAAAAGCGCUGCUUAACC against PRSS45,0.905
6,UCAGGUGCUCCAAGUACUG against TMEM201,-2.21
7,AUCCUUCUUGAAGUCGGCG against OAF,2.26
8,UCAGCACACUGUCAGGUAC against USB1,0.878
9,AAGUGAAUAGAAAACAUCC against SUN5,1.29
10,AAGUUACCCACGUAGAUGC against SRSF1,-1.35
11,AUCGCUCCCAUAGUUCACC against KRT20,-0.0454
12,AUCUUGGUGAUUUCGCGGC against NDN,-2.11
13,UAUAUAUCGCCCAUCUCUC against OARD1,-0.737
14,UAAGUUCUUAGAGUUUUGG against TP53TG3,0.271
15,UUCUGCAAGCUCACUGUCC against TTC7A,-0.896
16,UCUUGGUACUGGAUGCAGC against LOC645166,1.33
17,UCUGAUAGCAAUAACUUGG against PPCS,-0.294
18,AGAUCUAUUGUGAACAGCC against FLT3,-0.0495
19,UUCCGGUCAUAAUUCAGCC against PPFIA4,-0.228
20,UCGGCAAUAAUCUCGGCCU against HNRNPA0,0.556
21,CACCAGGAUGGUUUGGUUG against BRICD5,1.06
22,UGAGGUCCCAGAUUCUCAG against FBXW4,0.248
